Our source for the growth inhibition values is PubChem BioAssay (NCI).

SMILES strings stand for the structures. Compounds without any hit were thinned out: in the full panel of roughly 79,000, 15% have a hit. The source made the active and inactive calls. Cut-off read from the data, not from the text of the source: active = growth inhibition above about 70%; inactive = the rest. Where a SMILES comes first, the peptide text is derived from it. Bridges are numbered along the chain shown (N, C = ends).

This test is described as follows: NCI Yeast Anticancer Drug Screen. Data for the mlh1 rad18 strain (AID 175). Particulars: S. cerevisiae mlh1 rad18 strain growth inhibition; at 50.0 µM; hits give high values. Put shortly:
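Compound-treated yeast growth, normalised to vehicle controls. Strain bears defined DNA repair mutations.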
`Cc1cc([NH-])c([NH-])cc1C.[Cl][Pt+2][Cl]`: the growth inhibition was -25.9% (inactive).

With `NC(=O)CCCC(C(N)=O)(c1ccccc1)c1ccccc1`, the growth inhibition is -3.9% (inactive).

With `CCCCOC(=O)c1ccc(NC(=O)Nc2ccc(SC)cc2)cc1`, the growth inhibition is -13.1% (inactive).

For `O=C(NN1C(=O)CSC1c1ccccc1F)c1ccncc1` (stereo not given), the growth inhibition is 19.5% (inactive).

Regarding `Nc1nc2ncc(=O)[nH]c2c(=O)[nH]1`, the growth inhibition was -8.4% (inactive).

`CC(=O)NC(C(=O)O)C(C)(C)S` (stereo not given): the growth inhibition was 8.95% (inactive).

As for `CCc1ccccc1NC(C)=O`, the growth inhibition was -12.7% (inactive).

Take `CC(O)CNCC(C)(C)N` (stereo not given): the growth inhibition was -1.95% (inactive).

As for `COc1ccc(Nc2nc(NS(=O)(=O)c3cc(C)c(Cl)cc3S)n[nH]2)cc1`, the growth inhibition is -4.9% (inactive).

For `O=C(Nc1cccc(Cl)c1Cl)c1cc(/C=C/c2ccc([N+](=O)[O-])cc2)on1`, the growth inhibition is -3.85% (inactive).

As to `COC(=O)c1cc(NS(=O)(=O)c2ccc(N)cc2)cc(C(=O)OC)c1`, the growth inhibition was -24.6% (inactive).

With `CC(=O)N1C(=O)C(=O)c2cc(Cl)ccc21`, the growth inhibition is -1.6% (inactive).

`Cc1cc2ccc(OC(=O)c3ccc(N=C(N)N)cc3)cc2oc1=O`: the growth inhibition is 13.7% (inactive).

For `Nc1ncnc2c1ncn2-c1ccccc1Cl`, the growth inhibition is 3.1% (inactive).

As for `Cc1nc2c(N3CCCCC3)ncnc2o1`, the growth inhibition is 4.05% (inactive).

In the case of `CCCC(C)OC(=O)CC(c1ccccc1)N1CCCCC1` (stereo not given), the growth inhibition was 26.5% (inactive).

For `CC(=O)c1cc([N+](=O)[O-])c(O)c([N+](=O)[O-])c1O`, the growth inhibition was 8.65% (inactive).

For the compound `Brc1nc(-[n+]2ccccc2)[n-]c1Br`, the growth inhibition is 1.4% (inactive).

As to `O=c1c2ccccc2[nH]c2ccc(O)cc12`, the growth inhibition is 16.4% (inactive).

On to `CCOC(=O)c1nc(SC)sc1NC(=O)c1ccc(OC)cc1`, for which the growth inhibition is -4.65% (inactive).

On to `CCOC(=O)Nc1cc2c(c(N)n1)N=C(CN(C)c1ccccc1)CN2`, for which the growth inhibition is 30.3% (inactive).

For the compound `COc1ccc2c(c1)C(O)C(NCc1ccccc1)C2` (stereo not given), the growth inhibition was -8.55% (inactive).

For `NC(=S)N/N=C/C=C/c1ccco1`, the growth inhibition is 52% (inactive).

As to `COC(=O)c1ncn(C(C(=O)OC)C(=O)OC)c1O`, the growth inhibition is -10.8% (inactive).

In the case of `CCOC(=O)C1C2CC3C(CC21C)C3(C)C` (stereo not given), the growth inhibition is 1% (inactive).

With `CCOC(=O)c1cc2ccccc2oc1=O`, the growth inhibition is 3.9% (inactive).

For `Nc1ncnc2c1ncn2C1CCC(COS(N)(=O)=O)C1` (stereo not given), the growth inhibition is 15.4% (inactive).

With `COc1ccccc1-n1c(NN)nc2ccc(Br)cc2c1=O`, the growth inhibition was -12.4% (inactive).

Regarding `CC(=O)OCC1OC(Sc2ccc([N+](=O)[O-])cc2)C(OC(C)=O)C(OC(C)=O)C1OC(C)=O` (stereo not given), the growth inhibition was 17.9% (inactive).

Regarding `CCCCCC(O)(CCCC)CCCCC`, the growth inhibition was 15.9% (inactive).

With `C(=N\c1nccs1)/c1ccc(/C=N/c2nccs2)cc1`, the growth inhibition was 7% (inactive).

As to `C=CCCCCCCCCC(=O)N/N=C/c1ccc(NC(C)=O)cc1`, the growth inhibition is 7.1% (inactive).

In the case of `Cc1ccc(-c2nc3ccccc3cc2N)cc1`, the growth inhibition was -4.4% (inactive).

Consider `CCOC(=O)CC(CC(=O)OCC)(C(=O)OCC)C(=O)OCC`, for which the growth inhibition was -1.95% (inactive).

For the compound `CCOC(=O)c1c[nH]c(C(=O)OCC)c1C`, the growth inhibition is 14.2% (inactive).

With `CCOC(=O)C1CSSCC(N)C(=O)N1` (stereo not drawn) (H-Cys-Cys-OEt; disulfide 1-2; configuration not given here), the growth inhibition is 4.7% (inactive).

Turning to `Cn1nc(-c2ccccc2)c(C(=O)/C=C/c2ccc(F)cc2)c(N2CCCCC2)c1=O`, the growth inhibition is 10.2% (inactive).

With `O=c1[nH]c2cc3[nH]c4ncccc4c(=O)c3cc2[nH]1`, the growth inhibition is 21.3% (inactive).

As for `Nc1c(Br)c(Cl)c(Br)c2c1-c1ccc(Cl)cc1C2`, the growth inhibition is 5.05% (inactive).

In the case of `CCOC(=O)N1CCc2cc(OC)c(OC)c3c2c1cc1cc(OC)c(OC)cc13`, the growth inhibition is 16.4% (inactive).
